From PubChem BioAssay
In the library only some 1.1% were active in any assay of this set; here they are far more common.
HTR5A ag ctr – HTR5A agonists in luminescence cell assay, primary screen, counter-screen for OPRM1-OPRD1 heterodimer agonist project, full-deck HTS. activation, % at 9.3 µM. cell-based. 340,000 tested, 0.61% active. AID 504692, 2011; in the data active = activation mostly above about 9.5%, no sharp cut-off; inactive = mostly below about 7.6%;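 also: 0% = cells with vehicle only and 100% = reference agonist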
HTR5A inv ctr – HTR5A inverse agonists in luminescence cell assay, primary screen, counter-screen for OPRM1-OPRD1 heterodimer inverse agonist project, full-deck HTS. 5-hydroxytryptamine receptor 5A (Homo sapiens), P47898. HTR5A cell line, inverse agonism. inhibition, % at 9.3 µM. 340,000 tested, 0.083% active; in the data active = inhibition mostly above about 23%, no sharp cut-off; inactive = mostly below about 18%;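 also: 0% = cells with DMSO and 100% = no-cell wells with DMSO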
MOR-DOR inv ag – inverse agonists of MOR-DOR heterodimerization, primary screen, cell-based, luminescence. Mu-type opioid receptor (Homo sapiens) + Delta-type opioid receptor (Homo sapiens), …. cell-based MOR-DOR heterodimer luminescence, inverse agonism. inhibition, % at 9.3 µM. 340,000 tested, 0.21% active. AID 504357, 2011; in the data active = inhibition above about 22%, passing the limit was not always enough;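 also: 0% = cells with DMSO and 100% = wells without cells with DMSO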
Target sequence (P35372 whole entry, looked up): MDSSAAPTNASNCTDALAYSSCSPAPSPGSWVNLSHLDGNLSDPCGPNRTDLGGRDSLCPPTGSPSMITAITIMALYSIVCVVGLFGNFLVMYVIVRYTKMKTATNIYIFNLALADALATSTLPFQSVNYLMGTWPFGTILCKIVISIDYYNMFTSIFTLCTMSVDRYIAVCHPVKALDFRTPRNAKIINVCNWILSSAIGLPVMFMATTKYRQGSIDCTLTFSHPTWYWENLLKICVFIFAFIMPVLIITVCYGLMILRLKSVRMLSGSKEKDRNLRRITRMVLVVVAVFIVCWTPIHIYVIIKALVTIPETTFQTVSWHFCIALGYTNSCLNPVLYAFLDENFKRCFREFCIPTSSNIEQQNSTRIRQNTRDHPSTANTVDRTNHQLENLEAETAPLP
Target sequence (P41143 whole entry, looked up): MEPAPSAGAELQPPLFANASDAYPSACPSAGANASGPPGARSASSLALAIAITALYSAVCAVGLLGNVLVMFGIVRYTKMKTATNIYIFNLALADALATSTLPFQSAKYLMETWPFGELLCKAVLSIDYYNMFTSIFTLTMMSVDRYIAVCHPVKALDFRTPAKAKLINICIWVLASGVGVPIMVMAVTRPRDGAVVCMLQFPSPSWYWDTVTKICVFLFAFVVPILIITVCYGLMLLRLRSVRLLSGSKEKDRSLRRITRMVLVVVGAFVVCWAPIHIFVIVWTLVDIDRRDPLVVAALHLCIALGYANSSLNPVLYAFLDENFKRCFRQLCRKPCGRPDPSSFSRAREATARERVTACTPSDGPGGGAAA
MOR-DOR ag-1 – agonists of OPRM1-OPRD1 heterodimerization, primary screen, cell-based, luminescence; AID 504326, 2011; 340,000 tested, 0.3% active; cells; activation, % at 9.3 µM;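 also: 0% = vehicle-treated cells and 100% = reference agonist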
MOR-DOR ag-2 – OPRM1-OPRD1 heterodimerization promoters, counter-screen for HTR5A agonist project, cell-based, luminescence; activation, % at 9.3 µM; U2OS counter-screen cells, complementation luminescence, 3 h; 800 tested, 13% active; shares compounds with HTR5A ag ctr
HTR5A ag confirm – HTR5A agonists, retest of hits, confirmation, cell-based, luminescence | shares compounds with HTR5A ag ctr | HTR5A agonist cell assay | activation, % at 9.3 µM | 800 tested, 17% active; in the data active = activation above about 17%;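 also: 0% = cells with vehicle only and 100% = full reference agonist response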
An asterisk follows results filed as active; . = no result shown. Rule as the data show it, unless noted: active = activation above about 18%; inactive = the rest.

SMILES	HTR5A ag ctr	HTR5A inv ctr	MOR-DOR inv ag	MOR-DOR ag-1	MOR-DOR ag-2	HTR5A ag confirm
Cc1ccc(C23CC4CC(CC(C(=O)NC(C)C(=O)O)(C4)C2)C3)cc1 (stereo not drawn)	1.4	-4.8	9.1	-2.0	.	.
CCCCC(=O)Nc1ccc(Br)cc1C(=O)O	2.5	4.2	3.8	-0.7	.	.
Oc1cccc2ccc(Nc3ccccn3)nc12	15.5*	21.6	-2.5	0.5	-2.5	9.0
COc1cc(OC)cc(-c2nc3ccccc3c(=O)n2OC(=O)c2ccccc2C)c1	21.8*	-35.9	-37.7	7.5	6.4	12.5
CCO[C@H]1OC(C(=O)NCc2nc3ccccc3[nH]2)=C[C@@H](C2CCCCC2)[C@@H]1CCCO	4.2	-12.2	-4.5	0.8	.	.
CCCCCc1ccc(S(=O)(=O)Nc2cc(C)ccn2)cc1	16.9*	-23.2	3.5	-0.7	-0.6	2.0
CCN(CC)CCN(C(=O)c1ccc(C(=O)c2ccccc2)cc1)c1nc2c(OC)cccc2s1	0.5	8.7	9.1	-1.7	.	.
Cc1cccc(C(=O)NNC(=O)c2c(O)c3ccccc3n(C)c2=O)c1	18.9*	-50.6	-9.9	1.9	2.6	7.1
COc1cccc(NC(=O)c2cccs2)c1	1.3	-7.1	11.9	-2.3	.	.
O=C1NCCCC1C(=O)Nc1cccc(C(F)(F)F)c1 (stereo not drawn)	21.9*	-52.2	12.0	-2.9	2.0	0.5
O=C(NCC1CCCO1)c1ccc(Oc2ccc([N+](=O)[O-])cc2Cl)cc1 (stereo not drawn)	17.5*	-49.5	-24.6	3.4	-3.5	-7.7
CCOC(=O)c1sc2nc(C)n(CC(=O)NCC3CCCO3)c(=O)c2c1C (stereo not drawn)	0.7	24.7	-0.2	0.0	.	.
Cc1ccc(CN(C(=O)c2cccs2)C2CCS(=O)(=O)C2)cc1 (stereo not drawn)	1.8	-5.1	4.4	-1.3	.	.
CCCCNc1c(-c2cccc(-c3cc(C(C)=O)cs3)c2)nc2cc(C)ccn12	23.6*	-69.3	-45.8	7.9	5.2	5.7
COc1ccc(NC(=O)C(NC(C)=O)C(=O)Nc2ccc(F)cc2)cc1 (stereo not drawn)	-1.7	6.5	10.0	-1.7	.	.
Cc1ccc(Cl)cc1NC(=O)c1cc2ccccc2cc1O	22.2*	2.0	-41.0	7.8	4.9	15.7
COc1ccc(NC(=O)CN(C)C(=O)/C=C/c2ccc(S(=O)(=O)N3CCCCCC3)cc2)cc1	2.5	-6.3	7.5	-1.4	.	.
O=C(CCCCCn1c(SCC(=O)c2ccccc2)nc2ccccc2c1=O)NCc1ccco1	20.9*	-49.8	-7.8	1.6	58.9*	29.4*
OC(CN1CCN(c2cccc(Cl)c2)CC1)c1ccc(F)cc1 (stereo not drawn)	18.6*	-72.1	-31.9	6.8	7.5	27.0*
O=C(NCc1ccc2c(c1)OCO2)c1cnc2n(c1=O)CCS2	18.9*	-52.9	4.8	-0.9	0.5	0.1
O=C(CCCC(=O)c1ccc(O)cc1)c1ccc(O)cc1	3.1	4.4	6.6	-1.1	.	.
O=C1C(Cc2ccc(Br)cc2)SC(=Nc2ccccc2)N1c1ccccc1 (stereo not drawn)	0.2	9.2	-11.1	2.1	.	.
COc1ccc(OC)c2sc(N(CCN(C)C)C(=O)/C=C/c3cccs3)nc12	7.6	-28.5	-29.5	5.9	.	.
CCCSc1cc(=O)n(-c2ccccc2)nc1C(=O)O	2.6	-7.1	-4.4	0.6	.	.
O=S(=O)(c1cccc(NC(=S)N2CCN(c3cccc(Cl)c3)CC2)c1)C(F)F	15.3*	-43.3	-92.0	12.7	30.9*	2.2
COC/C=C/C1=CC2=CC(=O)C(C)(OC(=O)c3cnc4ccccc4n3)C(=O)C2=CN1CCCOC(C)C (stereo not drawn)	17.7*	-45.0	-9.0	1.6	42.0*	0.0
CCCOc1ccccc1/C=C1\SC(N2CCCCC2)=NC1=O	16.5*	-60.7	2.7	-0.6	0.3	24.2*
O=C(CN1C(=O)CSc2ncccc21)NCCN1CCOCC1	16.1*	-47.9	4.2	-0.8	0.3	1.2
C/C(=N/NS(=O)(=O)c1ccc(C)cc1C)c1c[nH]c2ccccc12	18.4*	-67.3	0.0	0.0	2.8	6.6
